Screening results (PubChem BioAssay)
A549 tox: Nrf2 qHTS screen for inhibitors: counterscreen for cytotoxicity; A549 ARE-Fluc cells, CellTiter-Fluor viability, 18-24 h; Potency, µM (top dose mostly 46 µM), without a hit: at the highest dose activity change, negative = cytotoxicity, most hits filed as inhibitors; actives 0.16% (n = 390,000); AID 504648, 2011; note: % is set by controls: 0 for no effect and ±100 for the full control effect
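A549 ARE_Fluc cells in 5% FBS OPTI-MEM were exposed to compounds in concentration-response for 18-24 h at 37 deg C. Viability was read by CellTiter-Fluor fluorescence (Ex 405/Em 525) after 30 min, before the luciferase read.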
Nrf2 ARE act: qHTS of Nrf2 Activators. AREc32 ARE-luciferase reporter (MCF7-derived line), luminescence, 24 h. Potency, µM (top dose mostly 46.1 µM), without a hit: at the top dose activation, actives largely listed as activators. actives 0.31% (n = 410,000); note: % of control where 0% means no effect; nearly all actives have a fitted effect of over 65% in size
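AREc32 cells carrying an ARE-driven firefly luciferase reporter were seeded at 1000 cells/well in OPTI-MEM with 5% FBS, then exposed to compound for 24 hr at 37 deg C. Luminescence was read with Steady-Glo after 30 min at RT.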
Pin1 inhibitor: qHTS Assay to Find Inhibitors of Pin1 | Peptidyl-prolyl cis-trans isomerase NIMA-interacting 1 (Homo sapiens), Q13526 | Pin1 FP peptide displacement, HiFluor488, 10 min | actives 0.009% (n = 390,000) | Potency, µM (titrated, usually from 115 µM), without a hit: at the highest dose activity, negative = inhibition, hits mostly inhibitors; active = well fitted inhibition curve with a large enough effect in the polarisation, with a control signal flat, not every such curve was filed as active; inconclusive = small, poorly fitted or top-dose-only effect, or effect the other way, or a change in a side signal; inactive = no such curve, though single readings can be large or run the other way; the % refers to the polarisation; note: % is set by controls: 0 for no effect and ±100 for the full control effect
Target sequence (Q13526 whole entry, looked up): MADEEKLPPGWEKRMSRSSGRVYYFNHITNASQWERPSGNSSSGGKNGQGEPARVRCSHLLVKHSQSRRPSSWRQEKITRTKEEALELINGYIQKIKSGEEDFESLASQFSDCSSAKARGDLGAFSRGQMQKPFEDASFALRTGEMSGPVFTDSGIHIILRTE
Nrf2 inh: Nrf2 qHTS screen for inhibitors; A549 ARE-Fluc reporter, luciferase luminescence, 18-24 h; Potency, µM (series often up to 46 µM), inactives show at the highest dose activity change, negative = inhibition, actives largely listed as inhibitors; actives 2.1% (n = 360,000); AID 504444, 2011; note: % is set by controls: 0 for no effect and ±100 for the full control effect; nearly all actives have a fitted effect of over 60% in size
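Reporter: ARE-Fluc in A549. Exposure: 18-24 h, 37 °C, 5% CO2, 5% FBS OPTI-MEM. Readouts: fluorescent cytotoxicity (CellTiter-Fluor), then luminescent Nrf2 signal after BugLite.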
* hit, by the source's call; u = inconclusive; x = no result shown; ! = not active in a repeat; [ ] = dose if it differs, or a comment. This is a sample that favours compounds with a hit; in the whole collection about 2.2% have one here. Unless noted, calls come from the whole dose curve; as a rule, active = well fitted curve in the direction sought with a large enough effect; inconclusive = small, poorly fitted or top-dose-only effect, or another doubt; inactive = no such curve, though single readings can be large; an effect the other way counts as inactive or inconclusive. Potency is the fitted concentration of half-maximal effect.

SMILES | A549 tox | Nrf2 ARE act | Pin1 inhibitor | Nrf2 inh
O=C(/C=C/c1ccco1)OCc1nnc(-c2ccccc2)o1 | 1% | 11µM* | -3% | 1%
O=C(CCNc1ccc(Cl)cc1)c1cccs1 | -1% | u | 0% | 23%
CCCCOc1ccc(C(=O)Nc2ccc3oc(-c4cccnc4)nc3c2)cc1 | -1% | 0% | 5% | -20%
Cc1ccc(C(=O)Nc2cccnc2)cc1S(=O)(=O)N1CCCCCC1 | -3% | -1% | -1% | -3%
Cc1ccc(NC(=O)CN2C(=O)CC(c3ccco3)Sc3ccccc32)cc1Cl (stereo not drawn) | -12% | 0% | u | -13%
O=c1c2ccccc2c(-c2ccc(O)cc2)nn1-c1cccc(C(F)(F)F)c1 | -2% | -2% | 7% | 23µM*
O=C(/C=C/Nc1ccc(F)c(F)c1)c1cccs1 | 0% | 8.9µM* | 10% | u
Cc1cc(C)cc(OCC(=O)N2N=C(c3cccnc3)CC2(O)C(F)(F)F)c1 (stereo not drawn) | -9% | 0%[9.22 µM] | -5% | 23µM*
Cc1ccc(C)c(Cn2c(=O)n(CCCCC(=O)NCc3ccccc3Cl)c(=O)c3ccccc32)c1 | -7% | 0% | 2% | 6%
Cc1ccc(NC(=O)Cn2c(=O)ccc3cc(S(=O)(=O)N4CCCC4)ccc32)cc1N(C)C | -10% | -1% | -2% | x
COC(=O)c1ccc2nc(NC(=O)C(C)(C)C)sc2c1 | -5% | 0% | -1% | 4.1µM*
O=C(Nc1ccccc1Sc1ccccc1)c1cnn2c1NC(=C1CC1)C=C2C(F)F | x | x | 3% | x
Cc1c(/C=N/NC(=O)c2ccccc2O)c2ccccn2c1C(=O)c1ccc(F)cc1 | 18µM* | 3% | 41% | 21µM*
Cc1ccccc1N(CC(=O)N/N=C/c1ccc(Cl)cc1)C(=O)c1ccccc1 | u | 1% | 3% | 21µM*
CCOc1ccccc1NC(=O)C(Cc1ccccc1)NS(=O)(=O)c1ccc(Br)s1 (stereo not drawn) | -10% | 0% | 17% | 18µM*
O=C(NCc1ccccc1F)c1cccc(NC(=O)N2CCSc3ncccc32)c1 | 1% | 5% | -3% | -5%
COc1ccc(CCC(=O)Nc2ccc(Cl)c(S(=O)(=O)N3CCCC3)c2)cc1 | -2% | 0% | 15% | 18µM*
Cc1ccc(CNc2ncnc3onc(C)c23)cc1 | -2% | -1% | -2% | 8.2µM*
Cc1noc(C)c1COC(=O)c1ccccc1NC(=O)Cc1ccccc1 | x | 2% | 4% | 15µM*
CCCN1C(=O)c2ccccc2NC1c1ccc(OC)c(COc2ccc([N+](=O)[O-])c(C)c2)c1 (stereo not drawn) | 1% | x | 6% | u
NC(=O)CSc1nnc(Cn2cnc3ccccc32)o1 | 8% | 0% | 0% | -14%
O=C1CCc2cc(S(=O)(=O)Nc3ccc4ncccc4c3)ccc2N1 | -10% | x | 7% | 0%
COc1ccc(NC(=O)Cn2cc(S(=O)(=O)c3ccccc3)c(=O)c3cc(C)ccc32)cc1Cl | 0% | 0% | 38% | 15%
CCCCCCCOC(=O)C1=C(C)Nc2ncnn2C1c1cccs1 (stereo not drawn) | -5% | -1% | -2% | 26µM*
CC(=O)NCCCc1ccc(C(=O)COC(=O)CNC(=O)c2ccc3ccccc3c2)cc1 | 0% | x | 5% | 11%
SMILES | A549 tox | Nrf2 ARE act | Pin1 inhibitor | Nrf2 inh
Cc1ccccc1C(=O)Nc1ccccc1C(=O)N/N=C\c1ccco1 | 11% | u | 3% | 6%
CCN1CCN(S(=O)(=O)c2cc(OCC(=O)NC3CCCCC3)c(C)cc2Cl)CC1 | -24% | 0% | 8% | 4.1µM*
Cc1c(C(=O)Nc2ccc(F)cc2)oc2ccc(S(=O)(=O)N3CC(C)CC(C)C3)cc12 (stereo not drawn) | -15% | 0% | -6% | 7.3µM*
CC(C)C(=O)Nc1cccc(COc2ccc(CN(Cc3ccccc3)C(=O)OC(C)(C)C)cc2)c1 | -4% | 4% | 1% | 16µM*
Cc1ccc(NC(=O)c2cc3c(s2)CCCC3)cc1S(=O)(=O)Nc1ccccc1Cl | -20% | 3% | 12% | 7.3µM*
O=C/C(=C\Nc1ccccn1)c1nc2ccccc2o1 | 6% | 13µM* | u | u
COc1ccc(S(=O)(=O)c2cc3cc(OC)ccc3oc2=O)cc1 | -5% | 12% | -5% | 9%
Cc1nc(CN(C)c2ncnc3cc(-c4ccc5c(c4)OCO5)ccc23)cs1 | -3% | x | -3% | -10%
CC1CCCC(C)N1CCCNC(=O)c1nn(C)c2c1CSc1ccccc1-2 (stereo not drawn) | 0% | 0% | 2% | u
CC(=O)N1c2c(cc(Br)cc2S(=O)(=O)N2CCN(c3ccccc3F)CC2)CC1C (stereo not drawn) | -7% | -1% | 18% | 23µM*
CCOc1ccccc1CNCc1c(C(=O)O)n(Cc2ccc(F)cc2)c2cc(C)ccc12 | 18µM* | 0% | 2% | u
NS(=O)(=O)c1ccc(CNc2ncnc3sccc23)cc1 | -3% | 0% | 11% | -12%
Cc1cccc(C(=O)Nc2scc(-c3ccc(Br)cc3)c2C(=O)O)c1 | -15% | -1% | u | 12µM*
Cc1ccc(-c2cc(-c3ccco3)c(C#N)c(=O)[nH]2)cc1 | -8% | 8% | u | -13%
Cc1ccnc(N2CCC(C(=O)Nc3cccc(C(F)(F)F)c3)CC2)n1 | x | 0% | 1% | 13µM*
Nc1ccccc1S(=O)(=O)Nc1cccc2cccnc12 | u | x | 1% | u
Cc1cccc(Nc2nc(N)nc(CCl)n2)c1 | -13% | 14µM* | 0% | 5%
O=[N+]([O-])c1ccc(N/N=C/c2c[nH]c3ccccc23)cc1 | -27% | 26% | 111% | 4%
CCc1nc2ccccc2c(=O)n1NC(=O)c1c(O)c2ccccc2[nH]c1=O | -1% | -1% | 2% | 4%
CCOc1ccc(Nc2nc(N)c(C(=O)c3ccccc3Cl)s2)cc1 | -28% | -4% | 17% | -25%
COc1ccc([N+](=O)[O-])cc1NC(=O)C(C)NNC(=O)c1cccc([N+](=O)[O-])c1 (stereo not drawn) | -4% | 6% | -5% | 16µM*
CCc1cccc(C)c1NC(=S)NCCc1c(C)[nH]c2ccc(C)cc12 | -11% | -2% | 1% | u
Cc1ccccc1/C=C1\C(=O)Nc2ccc(F)cc21 | u | u | 2% | 2.9µM*
O=C1CCCC2=C1C1(CCSC1)N=C(Nc1nc3ccccc3o1)N2 (stereo not drawn) | -2% | x | 1% | -5%
CCOC(=O)c1ccc(NC(=O)c2nc[nH]c2C(=O)N[C@H](C)c2ccccc2)cc1 | u | -4% | 36% | 16µM*
